Experimental data taken from the supplement of paper PMC13380429.

Columns and labels:
[1] = system: Vero E6 infected with SARS-CoV-2; assay: morphology score (similarity to uninfected cells); higher = more like uninfected cells; details: 24 h
[2] = system: Vero E6 infected with SARS-CoV-2; assay: SARS-CoV-2 infection rate relative to infected DMSO; higher = more infection, active = 60 or less; details: 24 h

| Compound | morphology score [1] | SARS-CoV-2 infection rate [2] |
| --- | --- | --- |
| CNc1ncc2cc(-c3cc(NC(=O)NCCC(C)(C)C)c(F)cc3C)c(C)nc2n1 (10 µM) | 0.18 | 106% (inactive) |
| COc1ccc(-c2cnc3c(-c4cccc5ncccc45)cnn3c2)cc1 (10 µM) | 0.294 | 100% (inactive) |
| CCCC[C@@H](NC(=O)[C@@H](Cc1cn(C(=O)OC)c2ccccc12)NC(=O)[C@H](CC(C)(C)C)NC(=O)N1[C@H](C)CCC[C@@H]1C)C(=O)O (10 µM) | 0.0975 | 104% (inactive) |
| CC[N+](CC)(CCNC(=O)C(=O)NCC[N+](CC)(CC)Cc1ccccc1Cl)Cc1ccccc1Cl [ambenonium] (10 µM) | 0.131 | 106% (inactive) |
| O=C(Nc1ccccc1)N[C@H]1C[C@H](C(=O)O)Nc2cc(Cl)cc(Cl)c21 (10 µM) | -0.146 | 106% (inactive) |
| NC(=O)c1cccc2cn(-c3ccc([C@@H]4CCCNC4)cc3)nc12 [niraparib] (0.833333 µM) | 0.0643 | 102% (inactive) |
| Cc1cc(Nc2nc(N[C@@H](C)c3ncc(F)cn3)ncc2Cl)[nH]n1 (10 µM) | 0.046 | 108% (inactive) |
| CN1CCN(c2ccc(Nc3ncc4cc(C#N)c(=O)n(C5CCCC5)c4n3)cc2)CC1 (0.833333 µM) | 0.153 | 104% (inactive) |
| COc1ccc(C(=O)NCc2ccc(OCCN(C)C)cc2)cc1OC [itopride] (10 µM) | 0.19 | 90.5% (inactive) |
| Cc1c(C(N)=O)cc([N+](=O)[O-])cc1[N+](=O)[O-] [dinitolmide] (10 µM) | -0.0186 | 106% (inactive) |
| NS(=O)(=O)c1cc2c(cc1Cl)N=C(CSCc1ccccc1)NS2(=O)=O [benzthiazide] (10 µM) | -0.187 | 116% (inactive) |
| CN1C(CSCC(F)(F)F)Nc2cc(Cl)c(S(N)(=O)=O)cc2S1(=O)=O (stereo unspecified) [polythiazide] (10 µM) | 0.2 | 100% (inactive) |
| O=C1C[C@@H](c2ccc(O)cc2)Oc2cc(O)ccc21 (10 µM) | 0.025 | 110% (inactive) |
| COc1ccc(Cc2nccc3cc(OC)c(OC)cc23)cc1OC [papaverine] (10 µM) | 0.169 | 105% (inactive) |
| N#Cc1ccccc1OCC(O)CNCCNC(=O)Nc1ccccc1 (stereo unspecified) (10 µM) | -0.0291 | 109% (inactive) |
| CCCCCCCCCC(=O)OCCN1CCN(CCCN2c3ccccc3Sc3ccc(C(F)(F)F)cc32)CC1 [fluphenazine-decanoate] (10 µM) | -0.147 | 112% (inactive) |
| O=c1ccn([C@@H]2O[C@H](COP(=O)(O)OP(=O)(O)OP(=O)(O)O)[C@@H](O)[C@H]2O)c(=O)[nH]1 (10 µM) | 0.267 | 97% (inactive) |
| CCCCc1ccc(NS(=O)(=O)c2ccc(F)cc2)cc1 (10 µM) | 0.122 | 102% (inactive) |
| Clc1ccc(C(c2ccccc2Cl)C(Cl)Cl)cc1 (stereo unspecified) [mitotane] (10 µM) | -0.173 | 112% (inactive) |
| O=[N+]([O-])c1cc(Cl)ccc1S(=O)(=O)N1CCN(Cc2ccccc2)CC1 (10 µM) | -0.0654 | 112% (inactive) |
| O=C(CNC(=O)c1cccc(C(F)(F)F)c1)N[C@@H]1CCN(Cc2ccc(Cl)cc2)C1 [teijin-compound-1] (10 µM) | -0.116 | 103% (inactive) |
| CC(C)NCC(O)COc1ccc(COCCOC(C)C)cc1 (stereo unspecified) [bisoprolol] (10 µM) | -0.0255 | 106% (inactive) |
| CC(C)(Oc1ccc(C2CC2(Cl)Cl)cc1)C(=O)O (stereo unspecified) [ciprofibrate] (10 µM) | -0.0908 | 109% (inactive) |
| COC1=C[C@@H]2[C@@H]3Cc4ccc(OC)c(O)c4[C@]2(CCN3C)CC1=O [sinomenine] (10 µM) | 0.141 | 122% (inactive) |
| COc1cc(N)cn[n+]1-c1ccccc1 [amezinium] (10 µM) | 0.0864 | 100% (inactive) |
| CNC(=S)C1(c2ccccn2)CCCS1 (stereo unspecified) [picartamide] (10 µM) | -0.0189 | 106% (inactive) |
| NCCNc1ccc(NCCN)c2c1C(=O)c1ccncc1C2=O [pixantrone] (10 µM) | 0.328 | 71% (inactive) |
| COc1cc2ncnc(Sc3nnc(C)s3)c2cc1OC (10 µM) | 0.403 | 102% (inactive) |
